# Assay results: the supplement of paper PMC8728848
# About 410 targets per protein were measured; listed, in parts, are those with the strongest signals and a random draw of the rest.
# B1: SBD-G4S3-Fc (protein)
# chain: MASIPSSASVQLDSYNYDGSTFSGKIYVKNIAYSKKVTVVYADGSDNWNNNGNIIAASFSGPISGSNYEYWTFSASVKGIKEFYIKYEVSGKTYYDNNNSANYQVSTGGGGSGGGGSGGGGSEFVPRDCGCKPCICTVPEVSSVFIFPPKPKDVLTITLTPKVTCVVVDISKDDPEVQFSWFVDDVEVHTAQTQPREEQFNSTFRSVSELPIMHQDWLNGKEFKCRVNSAAFPAPIEKTISKTKGRPKAPQVYTIPPPKEQMAKDKVSLTCMITDFFPEDITVEWQWNGQPAENYKNTQPIMDTDGSYFVYSKLNVQKSNWEAGNTFTCSVLHEGLHNHHTEKSLSHSPGAA
# Columns and labels:
# Assay in all cases: glycan array binding signal (z-score within array); higher = stronger binding
# Conditions in all cases: glycan notation: IUPAC condensed, linker removed
# [1] = target: Gal(b1-4)GlcNAc(b1-3)Gal(b1-4)GlcNAc(b1-2)Man(a1-3)[Gal(b1-4)GlcNAc(b1-3)Gal(b1-4)GlcNAc(b1-2)Man(a1-6)]Man(b1-4)GlcNAc(b1-4)GlcNAc
# Method in brief: (§1)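 Arrays were curated from the Consortium for Functional Glycomics database, 3228 in total, and kept only where the protein sequence was available. Binding is expressed as a within-array Z-score. This score was averaged across arrays of the same protein sequence at different concentrations or buffers and across linkers, and negative values can be read as non-binding.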
# [2] = target: Gal(b1-4)GlcNAc(b1-3)Gal(b1-4)GlcNAc(b1-2)[Gal(b1-4)GlcNAc(b1-3)Gal(b1-4)GlcNAc(b1-6)]Man(a1-6)[Gal(b1-4)GlcNAc(b1-3)Gal(b1-4)GlcNAc(b1-2)Man(a1-3)]Man(b1-4)GlcNAc(b1-4)[Fuc(a1-6)]GlcNAc
# Method in brief: as §1
# [3] = target: Gal(b1-4)GlcNAc(b1-3)Gal(b1-4)GlcNAc(b1-3)Gal(b1-4)GlcNAc(b1-3)Gal(b1-4)GlcNAc(b1-3)Gal(b1-4)GlcNAc(b1-2)Man(a1-3)[Gal(b1-4)GlcNAc(b1-3)Gal(b1-4)GlcNAc(b1-3)Gal(b1-4)GlcNAc(b1-3)Gal(b1-4)GlcNAc(b1-3)Gal(b1-4)GlcNAc(b1-2)Man(a1-6)]Man(b1-4)GlcNAc(b1-4)GlcNAc
# Method in brief: as §1
# [4] = target: Gal(b1-4)GlcNAc(b1-3)[Gal(b1-4)GlcNAc(b1-6)]Gal(b1-4)GlcNAc
# Method in brief: as §1
# Gal(b1-6)Gal = target: Gal(b1-6)Gal
# Method in brief: as §1
# Gal6P(b1-4)GlcNAc = target: Gal6P(b1-4)GlcNAc
# Method in brief: as §1
# Gal6S(b1-4)Glc = target: Gal6S(b1-4)Glc
# Method in brief: as §1
# Gal6S(b1-4)Glc6S = target: Gal6S(b1-4)Glc6S
# Method in brief: as §1
# [5] = target: GalNAc(b1-3)Gal(a1-6)Gal(b1-4)Glc
# Method in brief: as §1
# [6] = target: GalNAc(b1-4)GlcNAc(b1-2)Man(a1-3)[GalNAc(b1-4)GlcNAc(b1-2)Man(a1-6)]Man(b1-4)GlcNAc(b1-4)GlcNAc
# Method in brief: as §1
# GalNAc(b1-4)GlcNAc6S = target: GalNAc(b1-4)GlcNAc6S
# Method in brief: as §1
# [7] = target: Glc(a1-4)Glc(a1-4)Glc(a1-4)Glc
# Method in brief: as §1
# Glc(b1-6)Glc = target: Glc(b1-6)Glc
# Method in brief: as §1
# [8] = target: GlcNAc(a1-4)Gal(b1-4)GlcNAc(b1-3)Gal(b1-4)GlcNAc
# Method in brief: as §1
# [9] = target: GlcNAc(b1-2)[GlcNAc(b1-6)]Man(a1-6)[GlcNAc(b1-2)Man(a1-3)]Man(b1-4)GlcNAc(b1-4)GlcNAc
# Method in brief: as §1
# [10] = target: GlcNAc(b1-3)Gal(b1-4)GlcNAc(b1-3)Gal(b1-4)GlcNAc(b1-2)Man(a1-3)[GlcNAc(b1-3)Gal(b1-4)GlcNAc(b1-3)Gal(b1-4)GlcNAc(b1-2)Man(a1-6)]Man(b1-4)GlcNAc(b1-4)GlcNAc
# Method in brief: as §1
# [11] = target: GlcNAc(b1-3)Gal(b1-4)GlcNAc(b1-3)Gal(b1-4)GlcNAc(b1-2)Man(a1-3)[GlcNAc(b1-3)Gal(b1-4)GlcNAc(b1-3)Gal(b1-4)GlcNAc(b1-2)Man(a1-6)]Man(b1-4)GlcNAc(b1-4)[Fuc(a1-6)]GlcNAc
# Method in brief: as §1
# [12] = target: GlcNAc(b1-3)Gal(b1-4)GlcNAc(b1-3)Gal(b1-4)GlcNAc(b1-3)Gal(b1-4)GlcNAc(b1-2)Man(a1-3)[GlcNAc(b1-3)Gal(b1-4)GlcNAc(b1-3)Gal(b1-4)GlcNAc(b1-3)Gal(b1-4)GlcNAc(b1-2)Man(a1-6)]Man(b1-4)GlcNAc(b1-4)[Fuc(a1-6)]GlcNAc
# Method in brief: as §1
# [13] = target: GlcNAc(b1-4)Gal(b1-4)GlcNAc
# Method in brief: as §1
# [14] = target: GlcNAc(b1-4)GlcNAc(b1-4)GlcNAc(b1-4)GlcNAc(b1-4)GlcNAc(b1-4)GlcNAc
# Method in brief: as §1
# [15] = target: GlcNAc(b1-4)[GlcNAc(b1-6)]GalNAc
# Method in brief: as §1
# Man(a1-2)Man(a1-3)Man = target: Man(a1-2)Man(a1-3)Man
# Method in brief: as §1
# [16] = target: Man(a1-2)Man(a1-3)[Man(a1-2)Man(a1-6)]Man(a1-6)[Man(a1-2)Man(a1-2)Man(a1-3)]Man(b1-4)GlcNAc(b1-4)GlcNAc
# Method in brief: as §1
# Man(a1-6)Man = target: Man(a1-6)Man
# Method in brief: as §1
# Man(b1-4)GlcNAc = target: Man(b1-4)GlcNAc
# Method in brief: as §1
# [17] = target: Neu5Ac(a2-3)Gal(b1-3)[GlcNAc(b1-6)]GalNAc
# Method in brief: as §1
# [18] = target: Neu5Ac(a2-3)Gal(b1-4)[Fuc(a1-3)]GlcNAc(b1-6)[Neu5Ac(a2-3)Gal(b1-3)]GalNAc
# Method in brief: as §1
# Neu5Ac(a2-6)Gal = target: Neu5Ac(a2-6)Gal
# Method in brief: as §1
# [19] = target: Neu5Ac(a2-6)Gal(b1-3)GlcNAc(b1-3)[Gal(b1-4)GlcNAc(b1-6)]Gal(b1-4)Glc
# Method in brief: as §1
# [20] = target: Neu5Ac(a2-6)Gal(b1-4)GlcNAc(b1-3)Gal(b1-4)GlcNAc(b1-3)Gal(b1-4)GlcNAc
# Method in brief: as §1
# [21] = target: Neu5Ac(a2-6)Gal(b1-4)GlcNAc(b1-3)Gal(b1-4)GlcNAc(b1-3)Gal(b1-4)GlcNAc(b1-2)Man(a1-3)[Neu5Ac(a2-6)Gal(b1-4)GlcNAc(b1-3)Gal(b1-4)GlcNAc(b1-3)Gal(b1-4)GlcNAc(b1-2)Man(a1-6)]GalNAc
# Method in brief: as §1
# [22] = target: Neu5Ac(a2-8)Neu5Ac(a2-8)Neu5Ac(a2-8)Neu5Ac(a2-3)[GalNAc(b1-4)]Gal(b1-4)Glc
# Method in brief: as §1
# [23] = target: Neu5Ac(a2-8)Neu5Gc(a2-3)Gal(b1-4)GlcNAc
# Method in brief: as §1
# Neu5Ac(b2-6)GalNAc = target: Neu5Ac(b2-6)GalNAc
# Method in brief: as §1
# [24] = target: Neu5Ac9Ac(a2-3)Gal(b1-3)GlcNAc
# Method in brief: as §1
# [25] = target: Neu5Ac9Ac(a2-6)Gal(b1-4)GlcNAc
# Method in brief: as §1
# [26] = target: Neu5Gc(a2-3)Gal(b1-3)GlcNAc
# Method in brief: as §1
binder,measurement,setting,value
B1,glycan array binding signal (z-score),[1],8.04
same,glycan array binding signal (z-score),[2],0.249
same,glycan array binding signal (z-score),[3],1.16
same,glycan array binding signal (z-score),[4],-0.023
same,glycan array binding signal (z-score),Gal(b1-6)Gal,-0.372
same,glycan array binding signal (z-score),Gal6P(b1-4)GlcNAc,-0.45
same,glycan array binding signal (z-score),Gal6S(b1-4)Glc,0.105
same,glycan array binding signal (z-score),Gal6S(b1-4)Glc6S,0.402
same,glycan array binding signal (z-score),[5],-0.468
same,glycan array binding signal (z-score),[6],-0.087
same,glycan array binding signal (z-score),GalNAc(b1-4)GlcNAc6S,-0.208
same,glycan array binding signal (z-score),[7],12.1
same,glycan array binding signal (z-score),Glc(b1-6)Glc,0.309
same,glycan array binding signal (z-score),[8],-0.415
same,glycan array binding signal (z-score),[9],-0.075
same,glycan array binding signal (z-score),[10],3.18
same,glycan array binding signal (z-score),[11],1.28
same,glycan array binding signal (z-score),[12],1.91
same,glycan array binding signal (z-score),[13],-0.117
same,glycan array binding signal (z-score),[14],-0.372
same,glycan array binding signal (z-score),[15],0.069
same,glycan array binding signal (z-score),Man(a1-2)Man(a1-3)Man,-0.16
same,glycan array binding signal (z-score),[16],-0.404
same,glycan array binding signal (z-score),Man(a1-6)Man,-0.195
same,glycan array binding signal (z-score),Man(b1-4)GlcNAc,-0.231
same,glycan array binding signal (z-score),[17],-0.317
same,glycan array binding signal (z-score),[18],-0.117
same,glycan array binding signal (z-score),Neu5Ac(a2-6)Gal,-0.041
same,glycan array binding signal (z-score),[19],-0.05
same,glycan array binding signal (z-score),[20],0.075
same,glycan array binding signal (z-score),[21],1.23
same,glycan array binding signal (z-score),[22],-0.006
same,glycan array binding signal (z-score),[23],7.21
same,glycan array binding signal (z-score),Neu5Ac(b2-6)GalNAc,-0.513
same,glycan array binding signal (z-score),[24],0.058
same,glycan array binding signal (z-score),[25],0.039
same,glycan array binding signal (z-score),[26],-0.167
